Reference: PubChem BioAssay (NCATS)
Results filed as inconclusive are left out. Calls of active or inactive are those of the source. Unless noted, calls come from the whole dose curve; as a rule, active = well fitted curve in the direction sought with a large enough effect; inconclusive = small, poorly fitted or top-dose-only effect, or another doubt; inactive = no such curve, though single readings can be large; an effect the other way counts as inactive or inconclusive.

What was measured:
[1] = target: Phosphoglycerate kinase, glycosomal (Trypanosoma brucei brucei) (UniProt P07378); test: qHTS Validation Assay to Find Inhibitors of Phosphoglycerate Kinase (AID 504547)
Phosphoglycerate kinase, glycosomal (Trypanosoma brucei brucei), sequence (P07378 whole entry, looked up): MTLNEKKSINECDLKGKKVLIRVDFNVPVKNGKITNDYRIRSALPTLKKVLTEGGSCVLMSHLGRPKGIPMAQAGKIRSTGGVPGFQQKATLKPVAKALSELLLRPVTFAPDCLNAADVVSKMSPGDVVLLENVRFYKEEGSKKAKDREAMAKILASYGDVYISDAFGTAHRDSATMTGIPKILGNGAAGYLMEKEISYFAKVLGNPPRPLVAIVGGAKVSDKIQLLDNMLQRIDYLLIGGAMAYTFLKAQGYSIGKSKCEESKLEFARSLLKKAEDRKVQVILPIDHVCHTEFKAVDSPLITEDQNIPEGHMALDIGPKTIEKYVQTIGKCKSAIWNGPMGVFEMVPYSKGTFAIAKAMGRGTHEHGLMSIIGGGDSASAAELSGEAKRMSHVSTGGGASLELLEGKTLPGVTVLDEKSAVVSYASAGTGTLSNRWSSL
Method in brief: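 Inhibition of the enzyme is judged by a Kinase-Glo Plus luminescent signal following a one-hour incubation at room temperature. Because 1,3-BPG is unstable, it is made in situ by GAPDH at 100nM final; no-PGK wells define the baseline.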

[2] = target: phosphoglycerate mutase (Leishmania major) (UniProt Q4Q090); test: qHTS Validation Assay to Find Inhibitors of Phosphoglycerate Mutase (AID 504548); note: series mostly up to about 58 µM
Method in brief: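 Luminescent end-point read-out via Kinase-GloPlus after a 10-minute development. Reaction: 1.25nM Leishmania major PGAM with substrate and compound, 45 minutes at room temperature in TEA buffer (pH 7.6) with MgCl2 and Tween-20.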

[3] = qHTS for Inhibitors of ATXN expression: Validation of Cytotoxic Assay (AID 588349)
Method in brief: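 Read-out: ATP-based luminescence (CellTiter Glo) reflecting viability of HEK293 cells after 72 hr incubation at 37 degrees C with a concentration series of each compound.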

[4] = qHTS for Inhibitors of ATXN expression: Validation (AID 588378); note: series mostly up to about 57 µM; nearly all actives have a fitted effect of over 75% in size
Method in brief: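 After a 2 h attachment and 24 h compound incubation, HEK293-ATXN2-FFLuc wells are read for fluorescence at 405 nm excitation/525 nm emission as a viability measure, then for Bright-Glo luminescence reflecting ATXN2 expression.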

[5] = target: Glutaminase kidney isoform, mitochondrial (Homo sapiens) (UniProt O94925); test: qHTS for Inhibitors of Glutaminase (GLS): LOPAC Validation (AID 624146);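 note: glutamate product detected by oxidase and peroxidase coupled Amplex red fluorescence gain; series mostly up to about 46 µM; nearly all actives have a fitted effect of over 60% in size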
Glutaminase kidney isoform, mitochondrial (Homo sapiens), sequence (O94925 whole entry, looked up, canonical isoform): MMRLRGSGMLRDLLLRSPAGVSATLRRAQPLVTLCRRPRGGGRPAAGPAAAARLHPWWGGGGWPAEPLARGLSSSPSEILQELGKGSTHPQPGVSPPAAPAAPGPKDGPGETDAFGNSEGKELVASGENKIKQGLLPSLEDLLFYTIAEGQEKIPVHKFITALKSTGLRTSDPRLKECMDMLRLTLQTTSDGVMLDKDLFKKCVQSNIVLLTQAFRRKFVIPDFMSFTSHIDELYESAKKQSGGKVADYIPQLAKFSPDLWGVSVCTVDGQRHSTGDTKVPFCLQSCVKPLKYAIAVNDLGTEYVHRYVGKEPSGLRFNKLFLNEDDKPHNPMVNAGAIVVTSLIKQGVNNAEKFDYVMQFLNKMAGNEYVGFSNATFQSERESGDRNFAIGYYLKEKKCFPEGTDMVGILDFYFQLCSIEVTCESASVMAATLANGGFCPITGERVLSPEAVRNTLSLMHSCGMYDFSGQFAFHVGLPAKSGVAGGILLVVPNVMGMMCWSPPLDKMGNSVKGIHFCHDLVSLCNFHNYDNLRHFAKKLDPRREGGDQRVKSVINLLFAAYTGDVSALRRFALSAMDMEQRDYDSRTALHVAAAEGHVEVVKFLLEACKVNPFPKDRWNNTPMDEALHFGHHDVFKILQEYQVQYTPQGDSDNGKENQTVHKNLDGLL
Method in brief: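 Read-out is an Amplex red fluorescence increase coupled through glutamate oxidase and HRP, measured before and after 30 min room-temperature incubation. hKGA is in 45 mM KH2PO4 (pH 8.2) with 0.02% Tween-20; glutamine added as 1mM solution.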

[6] = qHTS of Trypanosoma Brucei Inhibitors: LOPAC Validation (AID 624147)
Method in brief: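 Enzyme and substrate buffer are dispensed first and compound is pin-transferred. ADP at 130 uM final then starts the reaction, which runs 45 min at room temperature. Detection reagent is added for 10 min before luminescence is imaged.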

[7] = target: Glucagon-like peptide 1 receptor (Homo sapiens) (UniProt P43220); test: qHTS of GLP-1 Receptor Agonists: LOPAC Validation (AID 624148);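 note: luminescence from a luciferase reporter switched on by cAMP; higher luminescence signal means agonism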
Method in brief: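 Agonism scored as increased luciferase luminescence driven by cAMP in HEK293 clones carrying GLP-1R. Cells settled 12 hours, received compound for 4-6 hr at 37 deg C, 5% CO2, and were read after 12 min detection reagent at RT.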

[8] = qHTS of Nrf2 Activators: LOPAC Validation (AID 624149)
Method in brief: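 Luminescence read-out of ARE-luciferase activation: AREc32_Fluc cells treated with compounds for 24 hr at 37 deg C, then lysed with Steady-Glo for 30 min at room temperature before reading.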

[9] = HTS Assay for Allosteric Antagonists of the Human D2 Dopamine Receptor: Hit Validation in HTRF (AID 624455);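 note: stable D1 dopamine receptor cell line scored for blocking the D1 response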
Method in brief: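 First, antagonism was screened by calcium flux in a force-coupled, inducible Hek293 Trex D2 line challenged with EC80 dopamine. Hits then went into an HTRF assay in cells stably expressing D1, testing inhibition of the D1 response.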

[10] = qHTS for compounds that reverse cellular toxicity of Amyloid beta (A-beta) peptide in yeast: LOPAC Validation Assay (AID 720559)
Method in brief: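 Here, A-beta-toxic yeast grow with test compounds at 30 C for 48 hr before optical density at 600 nm is recorded; data are normalized against DMSO and the FeCl3-clioquinol control.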

[11] = qHTS for Activators of Parkin Expression: LOPAC Validation Assay (NLuc Reporter) (AID 720572)
Method in brief: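 Parkin promoter-driven FLuc/NLuc neuronal reporter cells; 24 h plating, 7-pt dose response, 24 h at 37 C/5% CO2; FLuc then NanoLuc reagent, 10 min each, luminescence; DMSO/positive control normalized.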

[12] = qHTS for Activators of Parkin Expression: LOPAC Validation Assay (FLuc Reporter) (AID 720573)
Method in brief: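 Readout is FLuc luminescence from neuronal reporter cells (Parkin promoter, FLuc plus NLuc) after 24 h compound exposure in dose response. Values normalized to neutral DMSO and positive-control compounds.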

[13] = target: T1, Hexokinase-4 (Homo sapiens) + Glucokinase regulatory protein (Homo sapiens) (UniProt P35557+Q14397); test: qHTS assay for inhibitors of recombinant human GCK-GKRP interaction: Diaphorase-coupled assay (AID 743205)
T1 sequence (P35557 whole entry, looked up): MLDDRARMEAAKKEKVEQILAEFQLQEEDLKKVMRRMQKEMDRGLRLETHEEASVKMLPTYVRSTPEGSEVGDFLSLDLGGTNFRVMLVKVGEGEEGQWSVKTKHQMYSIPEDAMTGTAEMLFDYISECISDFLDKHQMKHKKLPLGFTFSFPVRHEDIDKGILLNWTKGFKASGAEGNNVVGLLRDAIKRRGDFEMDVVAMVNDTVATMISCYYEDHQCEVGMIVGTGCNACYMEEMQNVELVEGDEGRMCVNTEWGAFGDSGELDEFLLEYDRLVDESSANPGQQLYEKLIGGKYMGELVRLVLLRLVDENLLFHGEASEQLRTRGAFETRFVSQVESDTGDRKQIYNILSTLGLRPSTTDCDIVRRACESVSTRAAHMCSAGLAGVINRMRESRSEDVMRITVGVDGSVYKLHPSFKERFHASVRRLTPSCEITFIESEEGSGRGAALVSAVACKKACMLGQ
T1 sequence (Q14397 whole entry, looked up): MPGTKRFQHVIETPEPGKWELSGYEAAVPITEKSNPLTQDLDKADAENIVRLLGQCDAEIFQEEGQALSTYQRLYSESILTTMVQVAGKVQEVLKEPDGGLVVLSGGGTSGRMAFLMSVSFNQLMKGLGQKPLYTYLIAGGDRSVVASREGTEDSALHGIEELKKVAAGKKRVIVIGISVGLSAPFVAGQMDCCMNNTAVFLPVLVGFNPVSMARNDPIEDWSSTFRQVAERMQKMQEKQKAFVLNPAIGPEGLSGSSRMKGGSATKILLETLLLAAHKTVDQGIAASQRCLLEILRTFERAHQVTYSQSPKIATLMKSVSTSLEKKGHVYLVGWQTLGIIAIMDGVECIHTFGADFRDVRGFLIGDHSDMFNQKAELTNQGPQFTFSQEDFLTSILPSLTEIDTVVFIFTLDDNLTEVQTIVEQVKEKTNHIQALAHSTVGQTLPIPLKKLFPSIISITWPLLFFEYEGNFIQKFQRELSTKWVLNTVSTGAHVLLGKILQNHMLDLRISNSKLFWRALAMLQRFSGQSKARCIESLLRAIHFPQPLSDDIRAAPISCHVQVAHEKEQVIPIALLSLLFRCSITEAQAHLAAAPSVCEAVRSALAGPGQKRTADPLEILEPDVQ
Method in brief: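 Signal derives from resorufin generated by diaphorase, linked to GCK turnover of glucose (5 mM) and ATP (0.4 mM). Enzyme complex was added after a 20-minute compound preincubation and monitored for 30 minutes.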

[14] = target: T1, Hexokinase-4 (Homo sapiens) + Glucokinase regulatory protein (Homo sapiens); test: qHTS assay for inhibitors of recombinant human GCK-GKRP interaction: ADP-Glo assay (AID 743206)
Method in brief: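 GST-GCK and FLAG-GKRP (15 nM each in the dispensed mix, with 2 uM S6P) react with 0.4 mM ATP and 5 mM glucose (final) in Hepes pH 7.6 for 60 min at room temperature. ADP is measured by ADP-Glo luminescence.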

[15] = target: T1, Hexokinase-4 (Homo sapiens) + Glucokinase regulatory protein (Homo sapiens); test: qHTS assay for inhibitors of recombinant human GCK-GKRP interaction: HTRF assay (AID 743207)
Method in brief: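 Titration screening format: recombinant GST-GCK and FLAG-GKRP at 5 nM, S6P at 2 uM, labelled anti-tag antibodies, 60 min at RT, dual-wavelength HTRF readout.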

[16] = Natriuretic polypeptide receptor (hNpr1) antagonism - Pilot counterscreen GloSensor control cell line (AID 1347045; calls by dose curve; note: series mostly up to about 38 µM)
Method in brief: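 Luminescence was read before and 20 min after adding 50 uM SNP, which stimulates soluble guanylyl cyclase. The HEK293 cells expressing the GloSensor cGMP sensor had been preloaded with 2% reagent for 2 h and treated with compound.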

[17] = target: Atrial natriuretic peptide receptor 1 (Homo sapiens) (UniProt P16066); test: Natriuretic polypeptide receptor (hNpr1) antagonism - Pilot screen (AID 1347049; calls by dose curve;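 note: agonist-evoked cGMP luminescence read 20 min after hNppA addition; series mostly up to about 58 µM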)
Method in brief: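 Readout is cGMP-driven firefly luciferase luminescence in HEK293 cells carrying hNpr1 and a PDE5-domain GloSensor, read before and 20 min after 0.1 nM hNppA stimulation. Cells had 2% substrate reagent for 2 h and test compound for 30 min.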

[18] = target: Atrial natriuretic peptide receptor 2 (Homo sapiens) (UniProt P20594); test: Natriuretic polypeptide receptor (hNpr2) antagonism - Pilot subtype selectivity assay (AID 1347050; calls by dose curve)
Method in brief: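 Pilot selectivity screen against hNpr2: HEK293 cGMP-sensor cells are treated with LOPAC1280 compounds, then with hNppC peptide at 1 nM final. The cGMP-driven luminescence change over 20 min at room temperature is the read-out.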

[19] = target: T2, Tyrosine-protein phosphatase non-receptor type substrate 1 (Homo sapiens) + Leukocyte surface antigen CD47 (Homo sapiens) (UniProt P78324+Q08722); test: CD47-SIRPalpha protein protein interaction - LANCE assay qHTS validation (AID 1347057; active = well fitted curve in the direction sought with a large enough effect in the signal ratio, with a control signal flat, not every such curve was filed as active; the % refers to the signal ratio; note: series mostly up to about 38 µM)
T2 sequence (P78324 whole entry, looked up): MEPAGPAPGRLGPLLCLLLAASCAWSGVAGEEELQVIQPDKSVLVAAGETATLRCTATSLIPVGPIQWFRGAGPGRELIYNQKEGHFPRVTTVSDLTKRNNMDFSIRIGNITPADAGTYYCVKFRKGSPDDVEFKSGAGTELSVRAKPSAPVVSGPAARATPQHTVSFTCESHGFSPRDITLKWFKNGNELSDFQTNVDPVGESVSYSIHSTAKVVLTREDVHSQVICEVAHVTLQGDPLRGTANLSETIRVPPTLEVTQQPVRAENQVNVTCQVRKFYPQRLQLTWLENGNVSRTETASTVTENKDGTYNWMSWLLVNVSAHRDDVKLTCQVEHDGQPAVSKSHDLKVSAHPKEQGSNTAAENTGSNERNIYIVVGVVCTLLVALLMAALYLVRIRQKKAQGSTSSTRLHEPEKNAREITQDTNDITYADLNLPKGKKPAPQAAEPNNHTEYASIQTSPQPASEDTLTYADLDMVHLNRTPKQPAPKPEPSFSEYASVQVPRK
T2 sequence (Q08722 whole entry, looked up): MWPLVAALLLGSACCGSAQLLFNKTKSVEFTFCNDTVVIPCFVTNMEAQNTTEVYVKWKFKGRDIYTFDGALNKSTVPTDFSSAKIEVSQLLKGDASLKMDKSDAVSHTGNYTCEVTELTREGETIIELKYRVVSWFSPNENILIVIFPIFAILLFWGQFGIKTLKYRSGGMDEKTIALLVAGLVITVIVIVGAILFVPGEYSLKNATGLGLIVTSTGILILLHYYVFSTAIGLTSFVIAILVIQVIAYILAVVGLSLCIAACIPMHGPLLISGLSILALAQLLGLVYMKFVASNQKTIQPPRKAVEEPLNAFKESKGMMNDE
Method in brief: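 First, His-tagged CD47 and Eu-labelled anti-His antibody met the compound for 30 min; next, site-specifically biotinylated SIRPalpha was added for 30 min; finally streptavidin-APC was added before reading the TR-FRET ratio.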

[20] = target: T2, Tyrosine-protein phosphatase non-receptor type substrate 1 (Homo sapiens) + Leukocyte surface antigen CD47 (Homo sapiens); test: CD47-SIRPalpha protein protein interaction - HTRF assay qHTS validation (AID 1347058; active = well fitted curve in the direction sought with a large enough effect in the signal ratio, not every such curve was filed as active; the % refers to the signal ratio;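 note: recombinant soluble extracellular CD47 with His tag and biotinylated SIRPalpha domains; series mostly up to about 38 µM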)
Method in brief: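 TR-FRET read (Ch1/Ch2 ratio) of soluble extracellular CD47 and Avi-biotinylated SIRPalpha domains in PBS pH 7.4 with 0.05% IGEPAL; 7-point compound titration. Sequential 30 min room-temperature steps; non-biotinylated SIRPalpha as control inhibitor.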

[21] = target: T2, Tyrosine-protein phosphatase non-receptor type substrate 1 (Homo sapiens) + Leukocyte surface antigen CD47 (Homo sapiens); test: CD47-SIRPalpha protein protein interaction - Alpha assay qHTS validation (AID 1347059);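 note: bead proximity luminescence from CD47 binding SIRPalpha after compound preincubation with SIRPalpha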
Method in brief: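 Binding is measured by AlphaScreen proximity: Ni-NTA acceptor beads capture His-CD47, streptavidin donor beads capture biotin-SIRPalpha. Each of three additions (SIRPalpha with compound, CD47, beads) incubates 30 min at room temperature protected from light.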

[22] = target: Parathyroid hormone/parathyroid hormone-related peptide receptor (Homo sapiens) (UniProt Q03431); test: qHTS for PTHR1 Agonists: Optimization Screen against the NCGC LOPAC library (AID 1347079);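 note: GloSensor cAMP luminescence in HEK-293 GP2 cells expressing human PTHR1 with IBMX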
Parathyroid hormone/parathyroid hormone-related peptide receptor (Homo sapiens), sequence (Q03431 whole entry, looked up): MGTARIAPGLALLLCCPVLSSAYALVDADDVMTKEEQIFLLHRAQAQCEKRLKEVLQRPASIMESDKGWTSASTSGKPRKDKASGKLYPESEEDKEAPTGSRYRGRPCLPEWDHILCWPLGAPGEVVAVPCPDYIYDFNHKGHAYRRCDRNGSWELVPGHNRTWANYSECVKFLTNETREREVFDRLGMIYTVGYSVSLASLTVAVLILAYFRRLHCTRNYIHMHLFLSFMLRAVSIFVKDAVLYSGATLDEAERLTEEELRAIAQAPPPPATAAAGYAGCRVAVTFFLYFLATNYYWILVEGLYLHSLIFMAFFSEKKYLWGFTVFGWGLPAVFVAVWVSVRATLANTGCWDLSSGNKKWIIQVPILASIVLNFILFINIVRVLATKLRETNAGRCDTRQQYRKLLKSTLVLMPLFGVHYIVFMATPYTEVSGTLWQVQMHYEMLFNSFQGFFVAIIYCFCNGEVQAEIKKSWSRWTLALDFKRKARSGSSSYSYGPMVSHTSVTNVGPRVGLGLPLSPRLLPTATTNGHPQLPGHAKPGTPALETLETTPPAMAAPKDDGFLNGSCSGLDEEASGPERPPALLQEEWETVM
Method in brief: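 Agonist readout: GloSensor cAMP luminescence, read after 15 min at room temperature. HEK-293-derived GP2 line carries PTHR1; compounds tested as a titration for 1 hr at 37C in presence of IBMX. M-PTH (1-15) served as control.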

[23] = tested on: Zika virus NS2B-NS3 protease (unlinked); test: Optimization of GU AMC qHTS for Zika virus inhibitors: Unlinked NS2B-NS3 protease assay (AID 1347151); note: series mostly up to about 52 µM; nearly all actives have a fitted effect of over 80% in size
Method in brief: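 In this qHTS, compounds acted on 25 nM unlinked Zika NS2B–NS3 in pH 8.0 Tris/Tween buffer. Cleavage of an AMC peptide ran 15 min at room temperature, to about 20% conversion.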

[24] = target: Lysine-specific demethylase 5B (Homo sapiens) (UniProt Q9UGL1); test: Optimization screen for KDM5B Histone Demethylases FDH coupled qHTS against the LOPAC library (AID 1347166)
Method in brief: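 KDM5BDeltaAP (200nM final) preincubated 10 min with compound, then 12.5uM H3K4Me3, 25uM a-ketoglutarate, ascorbate, Fe(II), NAD+ and FDH added; 50mM HEPES pH 7.5, 0.01% Tween-20. NADH fluorescence (340/450 nm) change over 30 min, room temperature.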

[25] = qHTS to identify inhibitors of the type 1 interferon - major histocompatibility complex class I in skeletal muscle: primary screen against the NCATS LOPAC collection (AID 1347405);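 note: lytic HiBiT luminescence reporting HLA-B protein level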
Method in brief: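 Luminescence from HiBiT fused to endogenous HLA-B in CRISPR-engineered human myoblasts served as the read-out. Cells received 4.0 ng/ml IFN-beta plus compound (seven concentrations, 1:4.3 steps, highest 46 uM final) for 24 hrs before lytic detection.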

[26] = qHTS for inhibitors of adenylyl cyclases using a fission yeast platform: a pilot screen against the NCATS LOPAC library (AID 1347410)
Method in brief: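 Inhibition of GNAS-stimulated AC9 activity in S. pombe was inferred from derepression of a PKA-repressed fbp1-GFP reporter, measured as cytometric fluorescence after 18 h at 30C with compounds at up to 57 µM.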

[27] = target: Single-stranded DNA cytosine deaminase (Homo sapiens) (UniProt Q9GZX7); test: Validation qHTS assay for inhibitors of Activation Induced Cytidine Deaminase (AID): AID signal (AID 1347429)
Single-stranded DNA cytosine deaminase (Homo sapiens), sequence (Q9GZX7 whole entry, looked up): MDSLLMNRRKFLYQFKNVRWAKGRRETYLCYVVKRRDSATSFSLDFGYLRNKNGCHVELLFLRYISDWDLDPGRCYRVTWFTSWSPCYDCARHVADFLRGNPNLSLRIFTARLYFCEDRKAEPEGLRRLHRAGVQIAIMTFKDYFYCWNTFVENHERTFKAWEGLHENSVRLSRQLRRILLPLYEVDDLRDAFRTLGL
Method in brief: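 Fluorescence at 540 nm excitation and 590 nm emission reports ssDNA cytosine deamination by AID, with UDG in the same well. Compound-treated reactions ran 4 hr at room temperature with DJC20/DJC23 substrate, followed by 30 min NaOH treatment.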

[28] = target: Calcium and integrin-binding protein 1 (Homo sapiens) (UniProt Q99828); test: Validation qHTS for Identification of Calcium Integrin Binding protein 1 (CIB1) Competitor (AID 1508618)
Calcium and integrin-binding protein 1 (Homo sapiens), sequence (Q99828 whole entry, looked up): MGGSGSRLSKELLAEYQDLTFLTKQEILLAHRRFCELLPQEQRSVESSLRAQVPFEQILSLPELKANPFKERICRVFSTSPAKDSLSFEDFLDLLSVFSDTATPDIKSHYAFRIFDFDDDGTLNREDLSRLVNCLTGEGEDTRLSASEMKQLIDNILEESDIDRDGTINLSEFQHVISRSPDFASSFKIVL
Method in brief: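 Displacement of FITC-alphaIIb peptide (100 nM) from CIB1-GST (1 uM) is monitored by polarization in quantitative HTS format; buffer carries 5 mM CaCl2 and 125 mM NaCl at pH 7.4, incubations are at room temperature.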

Papain (Carica papaya) = Papain (Carica papaya) (UniProt P00784); test: Primary qHTS assay for inhibitors of the protease papain (AID 1645873);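 note: papain turnover of Z-FR-AMC read as the AMC fluorescence gain over 10 min; series mostly up to about 50 µM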
[29] = target: Metallo-beta-lactamase type 2 (Klebsiella pneumoniae) (UniProt C7C422); test: qHTS to identify inhibitors of the New Delhi Metallo-beta-lactamase (NDM): assay validation screen against the NCATS LOPAC Collection (AID 1794843);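 note: nitrocefin turnover by NDM-1 measured as 485 nm absorbance at plateau; series mostly up to about 38 µM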
Metallo-beta-lactamase type 2 (Klebsiella pneumoniae), sequence (C7C422 whole entry, looked up): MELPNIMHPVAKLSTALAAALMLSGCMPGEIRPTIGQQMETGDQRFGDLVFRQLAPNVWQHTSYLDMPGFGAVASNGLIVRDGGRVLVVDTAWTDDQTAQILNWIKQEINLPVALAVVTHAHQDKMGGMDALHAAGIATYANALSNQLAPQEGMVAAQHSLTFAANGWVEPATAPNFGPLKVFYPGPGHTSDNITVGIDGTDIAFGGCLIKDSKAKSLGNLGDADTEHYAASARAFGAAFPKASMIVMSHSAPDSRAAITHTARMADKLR
Method in brief: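 Enzyme 2 nM final, 50 mM HEPES pH 7.0, 1 uM ZnSO4, 0.01% Tween20; cpds in DMSO, preincub w/ enzyme; + nitrocefin (50 uM stock); A485 at plateau; no-enzyme column as blank.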

[30] = target: Glutathione peroxidase 1 (Homo sapiens) (UniProt P07203); test: Primary qHTS Assay for Inhibitors of Recombinant Selenoprotein Glutathione Peroxidase 1 (GPX1) (AID 1845191); note: nearly all actives have a fitted effect of over 65% in size
Glutathione peroxidase 1 (Homo sapiens), sequence (P07203 whole entry, looked up): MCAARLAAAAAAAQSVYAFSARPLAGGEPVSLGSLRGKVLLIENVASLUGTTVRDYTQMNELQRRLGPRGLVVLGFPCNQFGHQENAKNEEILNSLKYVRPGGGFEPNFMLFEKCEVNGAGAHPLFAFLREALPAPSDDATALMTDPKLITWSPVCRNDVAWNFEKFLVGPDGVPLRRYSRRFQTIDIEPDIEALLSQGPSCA
Method in brief: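 10 nM GPX1 + cpd, 30 min RT; start w/ 1 mM GSH, 0.5 mM cumene hydroperoxide, 0.5 mM NADPH, 100 nM GR, 0.01% BSA; buffer 50 mM Tris-HCl pH 7.5, 2 mM EDTA, 150 mM NaCl; Fl 340/450, 0 & 15 min.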

[31] = target: Phospholipid hydroperoxide glutathione peroxidase GPX4 (Homo sapiens) (UniProt P36969); test: Primary qHTS Assay for Inhibitors of Recombinant Selenoprotein Glutathione Peroxidase 4 (GPX4) (AID 1845192); settings: outcome: dose series up to 50 µM unless noted; note: nearly all actives have a fitted effect of over 65% in size
Phospholipid hydroperoxide glutathione peroxidase GPX4 (Homo sapiens), sequence (P36969 whole entry, looked up): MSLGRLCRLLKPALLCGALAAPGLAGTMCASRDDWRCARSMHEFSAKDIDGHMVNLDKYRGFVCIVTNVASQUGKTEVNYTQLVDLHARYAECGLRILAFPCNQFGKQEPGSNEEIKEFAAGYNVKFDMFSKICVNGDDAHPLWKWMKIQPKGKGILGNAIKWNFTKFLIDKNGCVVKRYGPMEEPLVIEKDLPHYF
Method in brief: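 NADPH consumption, followed by fluorescence at 340/450 nm between 0 and 15 min, reports GPX4 activity via coupled glutathione reductase (100 nM). Enzyme 200 nM was pre-exposed to compound 30 min; 0.5 mM cumene hydroperoxide and 1 mM GSH served as substrates.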

Measured: Potency

CC[N+](CC)(CC)CC
inactive: all assays above
